We go through 18 compounds from PubChem BioAssay (NCATS).

Results filed as inconclusive are left out. A number with no mark means an inactive call. The source made the active and inactive calls. Calls follow the shape of the dose curve; as a rule, active = well fitted inhibition curve with a large enough effect; inconclusive = small, poorly fitted or top-dose-only effect; inactive = flat fitted curve, though single readings scatter.
% is scaled to controls: 0 for no effect and ±100 for the full control effect.

The target of this test is Calcium and integrin-binding protein 1 (Homo sapiens) (UniProt Q99828). The experiment in a line: Primary qHTS for Identification of Calcium Integrin Binding Protein 1 (CIB1) Competitor (AID 1508620).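 Also: GST tagged CIB1 binding a fluorescein labelled alphaIIb integrin peptide tracer; top concentration of the series differs between compounds.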 Particulars: CIB1-GST / FITC-alphaIIb peptide fluorescence polarization; series mostly up to 114 µM; activity change, negative = inhibition: at the top concentration. The gist of the method: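 Fluorescence polarization competition: CIB1-GST (1 uM final) preincubated with compound 15 min at room temperature, then FITC-labeled alphaIIb peptide (100 nM final) added for another 15 min. Polarization read at Ex 480/Em 540.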
Chain of Calcium and integrin-binding protein 1 (Homo sapiens) (Q99828 whole entry, looked up): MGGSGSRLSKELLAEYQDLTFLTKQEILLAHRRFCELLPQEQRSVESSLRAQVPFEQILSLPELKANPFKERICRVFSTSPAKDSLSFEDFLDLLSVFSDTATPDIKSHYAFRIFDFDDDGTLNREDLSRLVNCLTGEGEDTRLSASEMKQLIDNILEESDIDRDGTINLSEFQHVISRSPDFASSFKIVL
For orientation: qHTS replaces the single test concentration by a dilution series.
For the compound `Cc1cc2c(s1)c1cnn(Cc3cccc(C(F)(F)F)c3)c(=O)c1n2C`, the “activity change, negative = inhibition” value was 5.12%. Turning to `c1ccc(OCc2nnc3n2N=C(c2ccccc2)CS3)cc1`, the Potency result was “inactive”. As to `O=C(Nc1ccc(Oc2ccccc2)cc1)Nc1nnc(-c2ccncc2)s1`, the “activity change, negative = inhibition” value was 1.14%.

For `Cc1cccc(C[C@H](C(=O)O)N2C(=O)c3ccc(C(=O)O)cc3C2=O)c1`, the “activity change, negative = inhibition” value is 1.27%. In the case of `Clc1ccc(CSc2nc3ncc(Br)cc3[nH]2)cc1Cl`, the “activity change, negative = inhibition” value is -1.94%. For the compound `N#Cc1nc(Nc2cccc(-c3ccccc3)c2)nc(NC2CCCC2)n1`, the “activity change, negative = inhibition” value is 4.96%. Same read-out and setting: as for `N#Cc1nc(Nc2cc(F)cc(F)c2)c2ncn(CCN3CCCC3)c2n1`, the figure is 6.34%; as for `CC(C)c1nc2c(cnn2C)c(=O)n1N`, 7.12%; as for `COc1ccccc1-c1nnc2n1N=C(c1c(OC)cccc1OC)CS2`, 6.7%. Take `COc1ccc(Nc2nc(-c3ccncc3)nc3ccccc23)cc1F`: the “activity change, negative = inhibition” value is 0.902%. For `O=C(NCc1ccccc1)n1cc(P(=S)(c2ccccc2)c2ccccc2)c2ccccc21`, the “activity change, negative = inhibition” value was -0.464%. On to `CN(C)CCCNc1ccc(NC(=O)c2cccs2)cn1`, for which the “activity change, negative = inhibition” value is 0.751%.

For the compound `O=C(Cn1nc(-c2ccccc2)ccc1=O)NCCc1ccccc1`, the “activity change, negative = inhibition” value is -0.404%. Consider `Cc1cccc(CNc2ccnc(-c3ccc(C(F)(F)F)cc3)n2)c1`, for which the “activity change, negative = inhibition” value was 2.56%. On the same count and under the same terms, as for `COc1ccc(C2=Nn3c(nnc3-c3ccccc3Cl)SC2)cc1OC1CCCC1`, the figure is 0.59%; as for `Cc1ccc(OCCn2c(CCNC(=O)c3ccc(Br)cc3)nc3ccccc32)cc1`, 21.4%; as for `Cn1cc(C[C@H](C(=O)O)N2C(=O)c3ccc(C(=O)O)cc3C2=O)c2ccccc21`, -3.89%. Still for that read-out and setting: as for `O=[S+]([O-])(c1c(F)cccc1F)N1CCN([S+](=O)([O-])c2c(F)c(F)c(F)c(F)c2F)CC1`, the figure is 10.4%.
